SUMO1-SIM PPI: modulators of SUMO1 protein-protein interactions, primary screen, biochemical, uHTS. inhibition, % at 20 µM. SUMO1 binding to a labelled peptide, TR-FRET, 1 h. 360,000 compounds, 0.33% hits; in the data active = inhibition above about 37%
Rin1-Abl PPI inh: inhibitors of Rin1-Abl protein binding, primary screen, biochemical, TR-FRET. AID 588664, 2011. inhibition, % at 7.35 µM. Tyrosine-protein kinase ABL1 (Homo sapiens) + Ras and Rab interactor 1 (Homo sapiens), …. 360,000 compounds, 0.4% hits; in the data active = inhibition above about 5%, passing the limit was not always enough
Neddylation inh: inhibitors of cullin neddylation, primary screen, biochemical, TR-FRET, uHTS, NAE and Ubc12. NEDD8-conjugating enzyme Ubc12 (Homo sapiens) + NEDD8-activating enzyme E1 regulatory …. inhibition, % at 25 µM. 360,000 compounds, 0.58% hits. AID 651699, 2012; in the data active = inhibition above about 36%
ATG4B inhibitor: ATG4B protease inhibitors, primary screen, biochemical, fluorescence, uHTS; 340,000 compounds, 0.51% hits; inhibition, % at 8.33 µM; ATG4B cleavage of LC3-PLA2, NBD-HPC fluorescence, 1 h; AID 504462, 2011; Cysteine protease ATG4B (Homo sapiens), Q9Y4P1; in the data active = inhibition above about 40%
ATG4B conf: ATG4B protease inhibitors, retest, confirmation, biochemical, fluorescence, single concentration; shares compounds with ATG4B inhibitor; ATG4B protease fluorescent substrate cleavage assay; inhibition, % at 8.33 µM; 320 compounds, 92% hits; AID 504757, 2011; in the data active = inhibition above about 39%
PLA2 ctr: PLA2 enzyme inhibition, counter-screen for ATG4B inhibitor project, biochemical, single concentration, uHTS hits; shares compounds with ATG4B inhibitor; purified PLA2, NBD-C6-HPC fluorescence, 45 min; inhibition, % at 8.33 µM; 1,600 compounds, 66% hits; in the data active = inhibition above about 50%
* marks the source's active call; other numbers are inactive results. Only some compounds are listed: those with a hit (about 1.7% of all), similar ones and a draw of the others.

Cc1cn([C@H]2C[C@H](O)[C@@H](CNCc3cc(Br)ccc3OCc3ccccc3)O2)c(=O)[nH]c1=O was read as SUMO1-SIM PPI 1.7, Rin1-Abl PPI inh 2.1 and Neddylation inh -7.6.
N#Cc1cc(-c2ccccc2)oc1/N=C/c1ccccc1O was read as SUMO1-SIM PPI -5.8, Rin1-Abl PPI inh -2.2 and ATG4B inhibitor 12.3.
For NC(=O)c1ccc(NCCc2ccccc2)c([N+](=O)[O-])c1 the results were SUMO1-SIM PPI -23.4, Rin1-Abl PPI inh -1.8, Neddylation inh -44.7, ATG4B inhibitor 48.6* and PLA2 ctr 66.3*.
O=[N+]([O-])c1ccc(O)c(C=Nc2ccc3nc(-c4ccccc4)[nH]c3c2)c1 was read as SUMO1-SIM PPI -2.6, Rin1-Abl PPI inh -1.8, ATG4B inhibitor 41.7* and PLA2 ctr 37.3.
For FC(F)Oc1ccc(NC(=S)NC2CCSc3ccccc32)cc1 (centres undefined) the results were SUMO1-SIM PPI 8.1, Rin1-Abl PPI inh 2.8, Neddylation inh 0.6, ATG4B inhibitor 59.2* and PLA2 ctr 56.5*.
Screening CC(=O)Nc1cc(C(=O)N2CCc3ccccc3C2)ccc1Sc1ccc(C)cc1 returned SUMO1-SIM PPI -6.1, Rin1-Abl PPI inh -1.3, Neddylation inh -227.6, ATG4B inhibitor 46.1* and PLA2 ctr 52.7*.
For CCOCCCNC(=O)CCS(=O)(=O)Cc1ccc(C)cc1 the results were SUMO1-SIM PPI 0.9, Rin1-Abl PPI inh 1.1, Neddylation inh -6.7 and ATG4B inhibitor -7.1.
`Cc1ccc2cc(CNC[C@H]3O[C@@H](n4cc(C)c(=O)[nH]c4=O)C[C@@H]3O)c(N3CCOCC3)nc2c1` gave SUMO1-SIM PPI -1.1, Rin1-Abl PPI inh -1.2 and Neddylation inh 6.2.
O=C(CSc1nnc(-c2ccc(Br)o2)n1Cc1ccccc1)c1ccccc1F was read as SUMO1-SIM PPI 0.8, Rin1-Abl PPI inh -3.2, Neddylation inh 0.6, ATG4B inhibitor 56.9* and PLA2 ctr 57.4*.
Oc1ccc(C2C(c3ccccc3)=NN=C(c3ccccc3F)N2O)c(O)c1 (centres undefined) was read as SUMO1-SIM PPI -11.6, Rin1-Abl PPI inh -1.8, Neddylation inh -26.7, ATG4B inhibitor 63.2* and PLA2 ctr 83.8*.
Screening O=c1c2cc3c(cc2[nH]c(=S)n1C1CCN(Cc2ccccc2)CC1)OCO3 returned SUMO1-SIM PPI 7.5, Rin1-Abl PPI inh 1.8, Neddylation inh -8.5, ATG4B inhibitor 58.9* and PLA2 ctr 62.1*.
Screening CCCNC(=O)C1(C)CCCN(C(=O)c2c(F)ccc(C)c2F)C1 (centres undefined) returned SUMO1-SIM PPI 0.1, Rin1-Abl PPI inh -4.2 and Neddylation inh 3.9.
`CCOc1cc(Br)c(Br)c(C=Nc2ccc(NC(C)=O)cc2)c1O` gave SUMO1-SIM PPI -6.6, Rin1-Abl PPI inh 4.4, Neddylation inh -6.6, ATG4B inhibitor 66.2* and PLA2 ctr 54.5*.
For O=c1cc(-c2ccccc2Cl)oc2c(NS(=O)(=O)c3cccs3)ccc(O)c12 the results were SUMO1-SIM PPI 1.0, Rin1-Abl PPI inh 4.2, Neddylation inh -18.8, ATG4B inhibitor 57.3* and PLA2 ctr 73.9*.
`Cc1ccc2nc(N/N=C/c3ccccc3F)nc(-c3ccccc3)c2c1` gave SUMO1-SIM PPI -3.5, Rin1-Abl PPI inh -1.5, ATG4B inhibitor 46.2*, ATG4B conf 75.0* and PLA2 ctr 39.6.
`CC(=O)c1cccc(OCC(=O)N(CCC2=CCCCC2)c2c(N)n(Cc3ccccc3)c(=O)[nH]c2=O)c1` gave SUMO1-SIM PPI 0.5, Rin1-Abl PPI inh 2.1, Neddylation inh 1.9 and ATG4B inhibitor -10.9.
COC(=O)c1ccc2nc(-c3ccc(C#N)cc3)c(Cc3cccc(Cl)c3)n2c1 was read as SUMO1-SIM PPI 0.5 and Neddylation inh 12.8.
`CCOC(=O)c1cc(-c2c(Cl)cccc2Cl)no1` gave SUMO1-SIM PPI 6.6, Rin1-Abl PPI inh -0.3, Neddylation inh -1.6, ATG4B inhibitor 50.1* and PLA2 ctr 46.5.
For CC(=O)Nc1ccc(S(=O)(=O)NC2(C(F)(F)F)NC(=O)N(CC(C)C)C2=O)cc1 (centres undefined) the results were SUMO1-SIM PPI -2.7, Rin1-Abl PPI inh 3.9, Neddylation inh -0.4 and ATG4B inhibitor -3.5.
For O=C(c1ccccc1O)N1CCOCC1 the results were SUMO1-SIM PPI 3.7, Rin1-Abl PPI inh 1.2, Neddylation inh 2.8 and ATG4B inhibitor 12.1.
COc1ccccc1C(O)c1ncc(-c2cccc(C(F)(F)F)c2)[nH]1 (centres undefined) was read as SUMO1-SIM PPI 1.7, Rin1-Abl PPI inh 2.1 and Neddylation inh -5.6.
For Cc1cc(C)cc(Cn2cc(CN3CC(N4CCSCC4)CS3(=O)=O)nn2)c1 (centres undefined) the results were SUMO1-SIM PPI -0.7 and Neddylation inh 3.5.
For C=CCN1C(=O)C(=Cc2ccc3c(c2)CCC3)SC1=S the results were SUMO1-SIM PPI -4.6, Rin1-Abl PPI inh -2.3 and Neddylation inh -13.6.
COc1ccc(S(=O)(=O)N2CCC(C(=O)N3CCc4ccccc4C3)CC2)cc1C was read as SUMO1-SIM PPI -0.2, Rin1-Abl PPI inh 0.1, Neddylation inh 3.6, ATG4B inhibitor 56.5* and PLA2 ctr 50.0*.
`CC1CCc2sc(C(=O)N3CCC(C(N)=O)CC3)cc2C1` (centres undefined) gave SUMO1-SIM PPI 1.9, Rin1-Abl PPI inh 4.8, Neddylation inh 8.4, ATG4B inhibitor 42.9*, ATG4B conf 65.9* and PLA2 ctr 33.3.
Screening Cc1nc(NS(=O)(=O)c2ccc(Br)cc2)c2c3c(sc2n1)CCC3 returned SUMO1-SIM PPI 22.0, Rin1-Abl PPI inh 0.8, Neddylation inh -4.6, ATG4B inhibitor 68.0* and PLA2 ctr 72.1*.
Cc1cccc(C)c1OCc1cc(C(=O)N2CCN(c3ccc(F)cc3)CC2)no1 was read as SUMO1-SIM PPI 6.9, Rin1-Abl PPI inh -0.2, Neddylation inh 8.8 and ATG4B inhibitor 33.7.
Screening Cc1nc(NC(C)c2ccccc2)c2c3c(sc2n1)CCC3 (centres undefined) returned SUMO1-SIM PPI 0.5, Rin1-Abl PPI inh -2.1, Neddylation inh 3.5, ATG4B inhibitor 45.9* and PLA2 ctr 35.9.
Screening CCc1ccc(N2C(=O)CN(Cc3ccc(OC)c(OC)c3)C2=S)cc1 returned SUMO1-SIM PPI -1.6, Rin1-Abl PPI inh 0.2, Neddylation inh -3.6 and ATG4B inhibitor -0.2.
`Cc1ccccc1N1C(=O)CN(Cc2sccc2C)C1=S` gave SUMO1-SIM PPI -0.7, Rin1-Abl PPI inh 1.3, Neddylation inh -5.3, ATG4B inhibitor 65.2* and PLA2 ctr 78.9*.
